In PubChem BioAssay AID624171 (National Center for Advancing Translational Sciences (NCATS), 2012):
Out of some 410,000 compounds screened, about 1,200 (0.29%) were called active. A call without a number means that no potency is given here. About 2% were inconclusive and are not listed. This is one part of a sample in which actives are shown more often than they occur. Unmarked numbers belong to inactive results. The call rests on the fitted dose curve; in most records, active means well fitted activation curve with a large enough effect; inconclusive means small, poorly fitted or top-dose-only effect; inactive means flat fitted curve, though single readings scatter.

Assay: qHTS of Nrf2 Activators; further: nearly all actives have a fitted effect of over 65% in size
Conditions: AREc32 ARE-luciferase reporter (MCF7-derived line), luminescence, 24 h; series mostly up to 46.1 µM
Summary of the method: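 ARE-driven firefly luciferase activity in AREc32 cells measured after a 24 hr compound exposure at 37 deg C, using Steady-Glo reagent and a 30 min room-temperature hold.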
Potency means the concentration at half of the fitted maximal effect.

| SMILES | Potency | activation |
| --- | --- | --- |
| Cc1ccccc1CS(=O)(=O)CC1Nc2ccc(C(=O)NCc3ccc(Cl)cc3)cc2NC1=O (centres undefined) | inactive | – |
| CCc1ccccc1NC(=O)c1ccc(F)c(S(=O)(=O)NC2CCCCCC2)c1 | inactive | – |
| Cn1nc(-c2ccccc2)c(-c2ccccc2)c(C(=O)Nc2ccc(S(N)(=O)=O)cc2)c1=O | inactive | – |
| COc1ccc(-c2csc(-c3c(N)c(C(=O)c4ccc(OC)c(OC)c4)n4ccccc34)n2)cc1 | inactive | – |
| COc1ccc(CCNC(=O)CCCn2c(=O)c3ccccc3n(Cc3ccc(F)cc3Cl)c2=O)cc1OC | inactive | – |
| CN(C)c1ccc(NC(=O)c2ccncc2)c2ccccc12 | inactive | – |
| CCc1cccc(NC(=O)COC(=O)C2CCN(c3ccc(C(F)(F)F)cn3)CC2)c1 | inactive | – |
| Cc1cc(-c2ccccc2)n2nc(-c3ccccc3)cc2n1 | inactive | – |
| Cc1ccc2cccc(NC(=O)c3cccc4ccccc34)c2n1 | inactive | – |
| Cc1ccccc1NC(=O)c1cnn(-c2ccccc2)c1NC(=O)c1ccco1 | inactive | – |
| COc1ccc(NC(=O)c2ccc3nc(C(C)C)oc3c2)cc1OC | inactive | – |
| CN(C(=O)c1ccccc1)c1nccnc1C#N | inactive | – |
| COc1ccc(Oc2c(Cl)cnn(-c3ccccc3)c2=O)cc1 | 12.6 µM (active) | – |
| COc1ccc(-c2nnc(SCC(=O)Nc3ccc(C(C)C)cc3)nc2-c2ccc(OC)c(OC)c2)cc1OC | inactive | – |
| Fc1ccc(CSc2nnc(-c3cc4c(s3)-c3ccccc3CC4)o2)cc1 | inactive | – |
| COc1cccc(C(=O)c2sc3nc(-c4ccccc4)cc(C(F)(F)F)c3c2N)c1 | inactive | – |
| COC(=O)c1ccc2nc(-c3ccc(Cl)cc3)c(Cc3cccc(F)c3)n2c1 | inactive | – |
| Cc1ccc(NC(=O)CN2C(=O)C(c3ccc(F)cc3)=NC23CCCCCC3)c(C)c1 | inactive | – |
| Cc1cc(C)cc(NC(=O)COC(=O)c2cc(C)oc2C)c1 | inactive | – |
| COc1ccc(C2NC(=O)N(C)C3=C2C(=O)N(c2ccc(C(=O)O)cc2)C3)cc1 (centres undefined) | inactive | – |
| Cc1c2cnn(-c3ccccc3)c(=O)c2c(C)n1C(C)C(=O)Nc1ccc(Br)cc1F (centres undefined) | inactive | – |
| O=C(COC(=O)/C=C/c1ccc2c(c1)OCO2)NC1CCS(=O)(=O)C1 (centres undefined) | inactive | – |
| Cc1cc(NS(=O)(=O)c2ccc(NC(=O)c3ccccc3C)cc2)nc(C)n1 | inactive | – |

| SMILES | Potency | activation |
| --- | --- | --- |
| O=C(COC(=O)/C=C/c1nc2ccccc2s1)Nc1ccccc1Oc1ccccc1 | inactive | – |
| CN(C)CCN=c1cc(-c2ccccc2)oc2ccc(Cl)cc12 | 11.2 µM (active) | – |
| COCc1c(C(=O)OCC(=O)Nc2ccc(OC(F)F)cc2)oc2ccccc12 | inactive | – |
| Cc1ccccc1C(=O)OC1OC(=O)C(Cl)=C1Nc1ccccc1 (centres undefined) | 15.8 µM (active) | – |
| Cc1ccc(Cn2c(CCCNC(=O)C3CCCCC3)nc3ccccc32)cc1 | inactive | – |
| Cc1cc(C(=O)N/N=C\C(Br)=C\c2ccccc2)c(C)o1 | 20 µM (active) | – |
| N#CC(=C1SC=CS1)c1nc(-c2ccccc2)cs1 | 7.08 µM (active) | – |
| Cn1c(=O)c2c(n3c4ccccc4nc13)NC(=O)CC2c1cccc(Cl)c1 (centres undefined) | inactive | – |
| S=c1[nH]nc(CSCc2ccc(Cl)cc2Cl)n1-c1ccccc1 | inactive | – |
| O=C(Nc1ccc(Cl)cc1)c1ccsn1 | 11.2 µM (active) | – |
| Cc1cccc(NC(=O)CSc2nnc(CNC(=O)c3cccc(C)c3)n2-c2ccccc2)c1 | inactive | – |
| CC(Nc1ccc(-c2nc(-c3ccco3)no2)cc1[N+](=O)[O-])c1ccccc1 (centres undefined) | inactive | – |
| COc1ccc(NC(=O)c2sc3nc(-c4cc5cccc(OC)c5oc4=O)[nH]c(=O)c3c2C)cc1 | inactive | – |
| CCNC(=O)c1cc2n(n1)CCCN(Cc1ccc(C)cc1)C2=O | inactive | – |
| O=C(CN1C(=O)COc2ccc(Cl)cc21)Nc1ccc(N2CCOCC2)cc1 | inactive | – |
| CNc1ccc(-c2nc(-c3ccccc3C)no2)cc1[N+](=O)[O-] | inactive | – |
| O=C(Nc1cccc2ccccc12)c1onc2c1CCCC2 | 12.6 µM (active) | – |
| Fc1ccc(CSc2nc(NCc3ccccc3)c3ccccc3n2)cc1 | inactive | – |
| Cc1cc(NC(C)C)n2c(nc3ccccc32)c1C#N | inactive | – |
| COc1cccc(CNC(=O)CSc2c3c(nc4cc(Cl)ccc24)CCCC3)c1 | inactive | – |
| COc1ccc(NC(=O)CCc2nnc3n(CC(C)C)c(=O)c4ccccc4n23)cc1OC | inactive | – |
| COc1cccc(N=C2SC(C(=O)Nc3cccc(Cl)c3)CC(=O)N2C)c1 (centres undefined) | inactive | – |
| O=C(Nc1cccc2cccnc12)c1cccc2c(Br)cccc12 | inactive | – |

| SMILES | Potency | activation |
| --- | --- | --- |
| COc1ccc(Cl)cc1NC(=O)CSc1nc(=O)[nH]c2c1CCCC2 | inactive | – |
| C#CCSc1nnc(-c2sc3ccccc3c2Cl)o1 | 4.47 µM (active) | – |
| CCc1cc(C(=O)Nc2nnc(C3CC3)s2)sc1C | inactive | – |
| COc1ccccc1-c1nnc(SCC(N)=O)o1 | inactive | – |
| COC(=O)c1ccc2nc(-c3ccc(F)cc3)c(Cc3ccc(C)cc3)n2c1 | inactive | – |
| O=C(CSc1nc2ccc([N+](=O)[O-])cc2[nH]1)c1ccc(Cl)cc1 | 11.2 µM (active) | – |
| O=C(Nc1nnc(C2CC2)s1)c1cc(Cl)sc1Cl | 20 µM (active) | – |
| COc1ccc([N+](=O)[O-])cc1NC(=O)COC(=O)/C=C/c1ccco1 | 11.2 µM (active) | – |
| CCC(CC)c1nnc(NC(=O)/C=C/c2ccco2)s1 | 2.51 µM (active) | – |
| O=C(CN1C(=O)COc2ccc(S(=O)(=O)N3CCOCC3)cc21)N1CCN(c2cccc(Cl)c2)CC1 | inactive | – |
| COC(=O)c1cccc(Cn2nnc3sc4c(c3c2=O)CCC(C(C)(C)C)C4)c1 (centres undefined) | inactive | – |
| CC(C)n1c(O)c(N=Nc2ccccn2)c2ccccc21 | 12.6 µM (active) | – |
| COc1cc(CCN=Cc2ccccc2O)c([N+](=O)[O-])cc1OC | inactive | – |
| Cc1ccc(-c2noc(-c3nnn(-c4cccc(C(F)(F)F)c4)c3N)n2)cc1 | inactive | – |
| Cc1ccc(NC(=O)c2oc3ccccc3c2C)c([N+](=O)[O-])c1 | inactive | – |
| O=C(COc1ccccc1F)OCc1cc(=O)n2nc(C3CCCCC3)sc2n1 | inactive | – |
| O=C(CSc1n[nH]c(=O)n1-c1ccccc1)Nc1ccccc1C(F)(F)F | inactive | – |
| CCN(CC)CCNc1ncnc2c1cnn2-c1cc(Cl)ccc1C | inactive | – |
| CCc1ccccc1OCC(=O)Nc1nnc(C2CC2)s1 | inactive | – |
| COc1ccc(-n2c(C)nc3c(cnn3-c3ccc(F)cc3)c2=O)cc1 | inactive | – |
| C=CCSc1nsc(NC(=O)Nc2cccc(C(C)=O)c2)n1 | – | -0.163% [at 9.22 µM] |
| CCN(CC)c1ccc(NC(=O)CN2C(=O)c3cccnc3Oc3ccc(Cl)cc32)c(C)c1 | inactive | – |
| COc1cc2c(cc1NC(=O)COC(=O)/C=C/c1ccccc1)oc1ccccc12 | inactive | – |
